Inconclusive results are not listed. Where a call stands in place of a potency, no number is given. The source made the active and inactive calls. Calls follow the shape of the dose curve; as a rule, active = well fitted inhibition curve with a large enough effect in the repeat runs; inconclusive = weak or mixed curves; inactive = no such curve, though single readings can be large or run the other way.
What follows are compounds tested against Cytochrome P450 3A4 (Homo sapiens) (UniProt P08684) (assay: Cytochrome P450 Family 3 Subfamily A Member 4 (CYP3A4) small molecule antagonists: luciferase reporter qHTS assay (AID 1671201; also: nearly all actives have a fitted effect of over 50% in size)). Settings: P450-Glo CYP3A4 enzyme, luciferin luminescence, 1 h; series mostly up to 115 µM.
Cytochrome P450 3A4 (Homo sapiens), sequence (P08684 whole entry, looked up): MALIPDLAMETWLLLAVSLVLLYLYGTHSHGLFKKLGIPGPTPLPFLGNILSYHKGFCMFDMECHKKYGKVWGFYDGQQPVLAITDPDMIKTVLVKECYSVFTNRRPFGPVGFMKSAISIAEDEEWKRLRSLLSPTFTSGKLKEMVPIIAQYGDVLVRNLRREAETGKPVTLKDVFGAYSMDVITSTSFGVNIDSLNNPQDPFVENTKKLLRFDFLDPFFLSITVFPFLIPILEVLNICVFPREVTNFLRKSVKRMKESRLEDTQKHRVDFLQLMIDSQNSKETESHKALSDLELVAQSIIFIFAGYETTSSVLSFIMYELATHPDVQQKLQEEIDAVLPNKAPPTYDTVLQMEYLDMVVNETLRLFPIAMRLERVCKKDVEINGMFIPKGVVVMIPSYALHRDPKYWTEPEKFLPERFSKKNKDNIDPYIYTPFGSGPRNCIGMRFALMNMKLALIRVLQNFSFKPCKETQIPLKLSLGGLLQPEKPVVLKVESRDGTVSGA
Text: National Center for Advancing Translational Sciences [NCATS]
U.S. Environmental Protection Agency [EPA]
National Institutes of Environmental Health Sciences [NIEHS]
National Toxicology Program [NTP]
U.S. Food and Drug Administration [FDA]
Cytochrome P450 (CYP) enzymes are membrane-bound hemeproteins that play a key role in metabolism of drugs and xenobiotics. Evaluation of the effect of chemicals on CYP isozymes is useful to minimize the adverse drug reactions and toxicities in drug development process. Tox21 chemicals were tested for their effect on CYP enzyme activities by using P450-Glo (TM) screening systems (Promega Corporation, Madison, WI). These systems provide a luminescent method containing proluciferin substrates and are converted to luciferin products by CYP isozymes. The luciferin products formed are detected with a luciferin detection reagent, and the amount of light produced is proportional to CYP activity. P450-Glo (TM) CYP3A4 screening system (Catalog. No. V9910) was used to detect the compounds that interfere in CYP3A4 activity. The positive control compound used for CYP3A4 assay is ketoconazole (Sigma-Aldrich, St. Louis, MO).
Tox21 Assay Protocol Summary:
Two ul of enzyme-substrate mix was dispensed into medium binding white/solid 1536-well plates (Greiner Bio-One North America Inc., Monroe, NC) using a BioRaptr Flying Reagent Dispenser (FRD, Beckman Coulter, Brea, CA). Compounds dissolved in DMSO and positive control (ketoconazole) were transferred to the assay plates at 23 nl using a Pintool station (Wako, San Diego, CA). The assay plates were incubated at room temperature for 10 min. Then 2 ul of NADPH regeneration solution was added to each well of the assay plates using an FRD and incubated at room temperature for 1 h. The reaction was stopped by adding 4 ul of detection reagent using an FRD and after 20 min incubation at room temperature the luminescence signal was measured using a ViewLux plate reader (Perkin Elmer, Shelton, CT). Data were expressed as relative luminescence units.
Potency is read from the fitted curve at half-maximal effect.

Row | Compound | Potency
1 | Cc1cnccn1 | inactive
2 | OCCC(O)CO (stereo not given) | inactive
3 | Cc1cncc(C)c1 | inactive
4 | COc1cc(C(C)C)c2c(c1)S(=O)(=O)N(COc1cc(=O)n3cccc(OCCN4CCCCC4)c3n1)C2=O | 0.301 µM (active)
5 | CN(C)c1ccc(N=Nc2ccccc2C(=O)O)cc1 | inactive
6 | CO[C@H]1C=CO[C@@]2(C)Oc3c(C)c(O)c4c(O)c(cc(O)c4c3C2=O)NC(=O)/C(C)=C\C=C/[C@H](C)[C@H](O)[C@@H](C)[C@@H](O)[C@@H](C)[C@H](OC(C)=O)[C@@H]1C | 1.27 µM (active)
7 | CCO[Si](CCCSSSSCCC[Si](OCC)(OCC)OCC)(OCC)OCC | 2.83 µM (active)
8 | Cc1cccc(C)n1 | inactive
9 | C/C=C/c1ccc(OC)c(OC)c1 | 20 µM (active)
10 | CCOC(=O)CC(C)O (stereo not given) | inactive
11 | CCc1cccc(C)c1 | inactive
12 | Cc1ccc2ccc3cccc4ccc1c2c34 | 20 µM (active)
13 | CC1=CP(=O)(c2ccccc2)CC1 (stereo not given) | inactive
14 | CC(=O)Oc1ccc(C2(c3ccc(OC(C)=O)cc3)C(=O)Nc3ccccc32)cc1 | inactive
15 | CCN(CC)c1ccc(N)cc1 | 11.6 µM (active)
16 | O=C1OC(=O)c2ccc3c4c(ccc1c24)C(=O)OC3=O | inactive
17 | CCCC(CC)CCCCCCCN (stereo not given) | 3.25 µM (active)
18 | CCCCOC(=O)C(C)CC (stereo not given) | inactive
19 | CC=O | inactive
20 | CCc1cccc(CC)c1N(COC)C(=O)CS(=O)(=O)O | inactive

Row | Compound | Potency
21 | NC(=O)c1ccccc1N | inactive
22 | CS(C)(=O)=O | inactive
23 | CCCC(O)C(O)CO (stereo not given) | inactive
24 | CCCCCCCC(C)=O | inactive
25 | CCOCOCC | inactive
26 | O=C(O)CC(=O)O | inactive
27 | CCCCCCCC/C=C\CCCCCCCC(=O)OCCOC(=O)CCCCCCC/C=C\CCCCCCCC | 10.4 µM (active)
28 | CCOC(/C=C(\C)CCC=C(C)C)OCC | inactive
29 | CCCC(C)CCC(C)=O (stereo not given) | inactive
30 | CCCCCCS | inactive
31 | CN(Cc1cc(Br)cc(Br)c1N)C1CCCCC1 | inactive
32 | CC(=O)Oc1ccc(C2(c3ccc(OC(C)=O)cc3)Oc3ccccc3NC2=O)cc1 | inactive
33 | CCCCCCCC(OC)OC | inactive
34 | CC(=O)O[C@@H]1C[C@@H]2CC[C@@]1(C)C2(C)C | inactive
35 | O=C1OC(=O)c2cccc3cccc1c23 | inactive
36 | C=C[C@](C)(O)CC[C@@H]1[C@@]2(C)CCCC(C)(C)[C@@H]2CC[C@@]1(C)O | 5.03 µM (active)
37 | CCCCCCOc1cc(C)c(O)c(C)c1C | 28.6 µM (active)
38 | C[Si](C)(C)Cl | inactive
39 | CC(O)C#CC(C)O (stereo not given) | inactive
40 | O=C(Nc1ccc(Cl)c(Cl)c1)c1cc(Cl)cc(Cl)c1O | 17.8 µM (active)

Source: PubChem BioAssay (Tox21)
